# Laboratory results from PubChem BioAssay.
# Records with an inconclusive call do not appear. Active and inactive are the calls of the source. Rule as the data show it, unless noted: active = fluorescence slope change above about 50%; inconclusive = mostly about 31% to 49%; inactive = weaker than that.
# How the values were obtained:
# [1] = compounds altering viability of human ES cells (AID 493140; call rule not given here;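 also: cells exposed to compounds for four days before counting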); conditions: human embryonic stem cell survival screen; stronger effect = higher value
# [2] = biological target: ATP-dependent translocase ABCB1 (Homo sapiens) (UniProt P08183); assay: P-glycoprotein substrate transport blockade – cell-based (AID 377); conditions: MDR1-expressing cells, fluorescent substrate accumulation slope; stronger effect = higher value; concentration not given here
# Sequence of ATP-dependent translocase ABCB1 (Homo sapiens) (P08183 whole entry, looked up): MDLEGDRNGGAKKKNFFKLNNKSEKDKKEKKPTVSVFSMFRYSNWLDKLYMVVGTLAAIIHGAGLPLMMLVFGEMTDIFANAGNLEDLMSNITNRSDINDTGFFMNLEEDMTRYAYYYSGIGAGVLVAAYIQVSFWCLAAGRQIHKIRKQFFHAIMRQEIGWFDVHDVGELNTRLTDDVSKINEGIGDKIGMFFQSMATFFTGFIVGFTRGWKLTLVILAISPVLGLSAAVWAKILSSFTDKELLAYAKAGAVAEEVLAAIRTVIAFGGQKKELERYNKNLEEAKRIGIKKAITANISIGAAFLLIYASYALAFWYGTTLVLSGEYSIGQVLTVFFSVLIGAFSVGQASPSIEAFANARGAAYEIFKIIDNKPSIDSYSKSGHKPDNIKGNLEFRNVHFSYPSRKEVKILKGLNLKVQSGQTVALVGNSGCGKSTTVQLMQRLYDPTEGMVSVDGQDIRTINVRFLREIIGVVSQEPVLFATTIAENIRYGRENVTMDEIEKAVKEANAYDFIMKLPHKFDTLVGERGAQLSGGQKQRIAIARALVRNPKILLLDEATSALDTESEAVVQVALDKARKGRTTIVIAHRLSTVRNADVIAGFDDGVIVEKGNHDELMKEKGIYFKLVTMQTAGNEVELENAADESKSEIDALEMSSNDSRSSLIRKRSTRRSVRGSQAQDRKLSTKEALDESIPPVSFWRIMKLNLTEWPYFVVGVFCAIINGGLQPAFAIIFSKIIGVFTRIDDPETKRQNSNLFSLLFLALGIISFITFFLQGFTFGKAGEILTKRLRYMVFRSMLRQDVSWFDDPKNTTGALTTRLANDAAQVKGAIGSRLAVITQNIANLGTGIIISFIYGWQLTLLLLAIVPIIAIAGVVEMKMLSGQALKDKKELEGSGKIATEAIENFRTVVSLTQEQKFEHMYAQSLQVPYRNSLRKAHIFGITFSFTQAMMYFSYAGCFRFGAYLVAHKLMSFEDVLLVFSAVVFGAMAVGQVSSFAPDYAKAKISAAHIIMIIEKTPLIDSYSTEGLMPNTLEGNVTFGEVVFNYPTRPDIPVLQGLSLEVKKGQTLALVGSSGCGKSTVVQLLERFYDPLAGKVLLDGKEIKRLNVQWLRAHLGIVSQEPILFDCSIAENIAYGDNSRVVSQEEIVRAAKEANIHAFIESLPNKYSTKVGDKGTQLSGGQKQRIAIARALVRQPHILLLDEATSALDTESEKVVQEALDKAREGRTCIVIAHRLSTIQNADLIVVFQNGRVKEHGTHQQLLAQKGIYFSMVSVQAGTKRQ
# [3] = P. berghei load reduction in hepatocytes – cell-based, HepG2, luciferase luminescence, HepG2 viability, primary screen (AID 624349; in the data active = parasite load remaining mostly below about 12%, no sharp cut-off; inactive = mostly above about 10%;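 also: 100% = mean of DMSO negative control wells on the same plate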); conditions: P. berghei liver stage in HepG2, luciferase luminescence, concentration not given here; parasite load remaining: stronger effect = lower value; viability: measured here: HepG2 viability without parasites
# [4] = compounds altering circadian rhythm period length – cell-based, LOPAC library, luminescence reporter (AID 2774; call rule not given here;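 also: values are relative to mean of DMSO wells on each plate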); conditions: circadian reporter cells, at 7 µM, actives lie on both sides
smiles,measurement,setting,value
CCCCCCCCCCCCC/C=C/[C@@H](O)[C@@H](N)COP(=O)([O-])OCC[N+](C)(C)C,survival,[1],95.8 (inactive)
CCN1C[C@]2(C)CC[C@H](O)C34C5C[C@H]6C(O)C5[C@](O)(C[C@@H]6OC)C(CC32)[C@@H]14 (some centres not stated),fluorescence slope change,[2],-10.1% (inactive)
same,survival,[1],6.75 (inactive)
CN1CCC2=C[C@@H](O)C3OC(=O)c4cc5c(cc4C3[C@H]21)OCO5 (some centres not stated),fluorescence slope change,[2],1.8% (inactive)
same,survival,[1],6.42 (inactive)
COc1cc2c(cc1O)C1Cc3ccc(OC)c(O)c3CN1CC2 (configuration not stated),fluorescence slope change,[2],144% (active)
same,survival,[1],1.58 (inactive)
same,parasite load remaining,[3],63.3% (inactive)
same,viability,[3],69.6%
CC(C)C(C(=O)OC(C#N)c1cccc(Oc2ccccc2)c1)c1ccc(Cl)cc1 (configuration not stated),survival,[1],79 (inactive)
NCC1OC(OC2C(N)CC(N)C(O)C2O)C(N)C(O)C1O (configuration not stated),fluorescence slope change,[2],14.1% (inactive)
C=C[C@]12CN(C)C3C4COC(CC41)[C@]1(C(=O)Nc4ccccc41)[C@@H]32 (some centres not stated),fluorescence slope change,[2],13.5% (inactive)
same,survival,[1],4 (inactive)
C=C(C)[C@@H]1[C@H]2OC(=O)[C@@H]1[C@]1(O)C[C@H]3O[C@]34C(=O)OC2[C@]14C (some centres not stated),fluorescence slope change,[2],18.3% (inactive)
same,survival,[1],4 (inactive)
CN(C)Cc1c[nH]c2c(OCc3ccccc3)cccc12,fluorescence slope change,[2],61.1% (active)
NCCC(O)C(=O)NC1CC(N)C(OC2OC(CN)C(O)[C@H](O)[C@@H]2N)[C@H](OC2O[C@H](CO)[C@@H](O)[C@@H]2O)[C@@H]1O (some centres not stated),fluorescence slope change,[2],51.6% (active)
same,survival,[1],4.17 (inactive)
CCC[C@@H]1C[C@@H](C(=O)N[C@H]([C@@H](C)O)[C@H]2O[C@H](SC)[C@H](O)[C@@H](O)C2O)N(C)C1 (some centres not stated),survival,[1],18.3 (inactive)
CCOC(=O)NC1=C(N2CC2)C(=O)C(NC(=O)OCC)=C(N2CC2)C1=O,fluorescence slope change,[2],17.2% (inactive)
C[C@@H]1CCC2[C@H](C)C3CC[C@@]4(O)[C@@H]5CC(=O)[C@H]6CC(=O)CC[C@]6(C)C5C[C@H]4[C@@H]3CN2C1 (some centres not stated),fluorescence slope change,[2],16.8% (inactive)
CCN1C[C@]2(COC)CC[C@H](O)[C@@]34C5C[C@H]6C(OC)C5[C@](O)(C[C@H]6OC)C(O)(C(OC)C23)[C@@H]14 (some centres not stated),fluorescence slope change,[2],-9.9% (inactive)
same,survival,[1],4 (inactive)
CC[C@H](CO)NC(=O)[C@@H]1C=C2c3cccc4[nH]cc(c34)C[C@H]2N(C)C1,fluorescence slope change,[2],0.6% (inactive)
same,parasite load remaining,[3],67.8% (inactive)
same,viability,[3],73.1%
C=C(C(=O)OC1CC2[C@@H]3O[C@@H]3[C@@H](C1)N2C)c1ccccc1 (some centres not stated),fluorescence slope change,[2],4.6% (inactive)
CC1OC(OC2/C=C/C=C/C=C/C=C/CC/C=C/C=C/[C@H](C)[C@@H](O)[C@@H](C)[C@H](C)OC(=O)CC(O)CC(O)CC(O)CCC(O)C(O)C[C@]3(O)CC(O)C(C(=O)O)C(C2)O3)C(O)C(N)C1O (some centres not stated),fluorescence slope change,[2],108% (active)
same,survival,[1],8.92 (inactive)
same,parasite load remaining,[3],78.6% (inactive)
same,viability,[3],74%
C=C1C2C[C@@]3(C4CC5C6(C3C[C@@H]2O)[C@@H](O)CC[C@@]5(C)CN(CC)[C@H]46)[C@@H]1O (some centres not stated),fluorescence slope change,[2],24.6% (inactive)
same,survival,[1],5.92 (inactive)
CCCCC[C@@H](/C=C/C=C\CCCCCCCCCC(=O)O)OO,survival,[1],112 (inactive)
CCN(CC)C(=O)N[C@H]1C=C2c3cccc4[nH]cc(c34)C[C@H]2N(C)C1,fluorescence slope change,[2],136% (active)
same,period change,[4],0.33 h (inactive)
same,survival,[1],19.8 (inactive)
same,parasite load remaining,[3],92.5% (inactive)
same,viability,[3],87.9%
CN(CC(=O)O)/C(N)=N/P(=O)(O)O,fluorescence slope change,[2],63.4% (active)
CN1[C@@H]2CCC[C@H]1CC(=O)C2,fluorescence slope change,[2],53.5% (active)
N#CC(C#N)=Cc1cc(O)c(O)c([N+](=O)[O-])c1,survival,[1],100 (inactive)
C=C[C@@H]1CN2CCC1C[C@@H]2[C@@H](O)c1ccnc2ccccc12 (some centres not stated),fluorescence slope change,[2],13.4% (inactive)
CC(=O)O[C@@H]1CC(O[C@@H]2C(C)OC(O[C@@H]3C(C)OC(OC4CCC5(C)C(CCC6C5CC(O)C5(C)C(C7=CC(=O)OC7)CCC65O)C4)C[C@H]3O)C[C@H]2O)OC(C)[C@H]1OC1OC(CO)[C@@H](O)[C@@H](O)[C@@H]1O (some centres not stated),fluorescence slope change,[2],3% (inactive)
CC[C@H]1CN2CCc3cc(OC)c(OC)cc3[C@@H]2C[C@@H]1C[C@H]1NCCc2cc(O)c(OC)cc21,survival,[1],0.333 (inactive)
same,parasite load remaining,[3],8.07% (inactive)
same,viability,[3],49.7%
